ABHD5 PLIN5 PPI = blocks binding of human ABHD5 to perilipin-5 | Q00G26+Q8WTS1 | inhibition, % at 4 µM | Split G. princeps luciferase complementation, luminescence, 4 h | hit rate 0.78% among 360,000;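 active = inhibition above the mean inhibition across every tested compound plus 3 SD, cut at about 22% in these data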;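 also: 0% = DMSO only wells and the 100% control is not disclosed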
Beta2AR agonist = human beta-2 adrenergic receptor agonism by FAP | AID 504454 | response, % (concentration not given with the values) | hit rate 0.43% among 340,000 | Am2.2-beta2AR cells, FAP receptor internalization, flow cytometry;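 active = response above a set limit, near 3 SD of response in nonfluorescent compounds, cut at about 42% in these data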
NTR1 agonist = NTR1 (human) agonism | P30989 | NTR1-U2OS beta-arrestin-GFP spot imaging, agonist mode | activation, % at 20 µM | hit rate 0.17% among 330,000 | AID 493036;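 active = activation at or above 40% of the spot to cytoplasm intensity ratio, with at least 20 cells analyzed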;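 also: 0% = DMSO without peptide and 100% = 100 nM NTR1 peptide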
NOD2 RIPK2 PPI = inhibitors of human NOD2-RIPK2 interaction; inhibition, % at 4.98 µM; hit rate 0.38% among 360,000; CHO BLA complementation NOD2-RIPK2, CCF4 ratio; O43353; AID 624267; in the data active = inhibition above about 21%;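 also: 0% = vehicle only and 100% = reference blocker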
TLR9-MyD88 inh = blocks human TLR9 binding to MyD88; Q9NR96+Q99836; CHO BLA complementation TLR9-MyD88, CCF4 FRET ratio; inhibition, % at 4.98 µM; hit rate 0.21% among 340,000;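 active = inhibition above the mean over all tested compounds plus 3 SD, cut at about 21% in these data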;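 also: 0% = DMSO only wells and 100% = clavulanate BLA inhibitor control wells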
TLR4 MyD88 comp = blocks binding of human TLR4 to MyD88; O00206+Q99836; hit rate 0.18% among 200,000; HeLa CL3-4 TLR4/MyD88 BLA complementation, FRET ratio; inhibition, % at 8.4 µM; in the data active = inhibition above about 25%;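 also: 0% = vehicle and 100% = reference inhibitor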
Target sequence (O00206 whole entry, looked up): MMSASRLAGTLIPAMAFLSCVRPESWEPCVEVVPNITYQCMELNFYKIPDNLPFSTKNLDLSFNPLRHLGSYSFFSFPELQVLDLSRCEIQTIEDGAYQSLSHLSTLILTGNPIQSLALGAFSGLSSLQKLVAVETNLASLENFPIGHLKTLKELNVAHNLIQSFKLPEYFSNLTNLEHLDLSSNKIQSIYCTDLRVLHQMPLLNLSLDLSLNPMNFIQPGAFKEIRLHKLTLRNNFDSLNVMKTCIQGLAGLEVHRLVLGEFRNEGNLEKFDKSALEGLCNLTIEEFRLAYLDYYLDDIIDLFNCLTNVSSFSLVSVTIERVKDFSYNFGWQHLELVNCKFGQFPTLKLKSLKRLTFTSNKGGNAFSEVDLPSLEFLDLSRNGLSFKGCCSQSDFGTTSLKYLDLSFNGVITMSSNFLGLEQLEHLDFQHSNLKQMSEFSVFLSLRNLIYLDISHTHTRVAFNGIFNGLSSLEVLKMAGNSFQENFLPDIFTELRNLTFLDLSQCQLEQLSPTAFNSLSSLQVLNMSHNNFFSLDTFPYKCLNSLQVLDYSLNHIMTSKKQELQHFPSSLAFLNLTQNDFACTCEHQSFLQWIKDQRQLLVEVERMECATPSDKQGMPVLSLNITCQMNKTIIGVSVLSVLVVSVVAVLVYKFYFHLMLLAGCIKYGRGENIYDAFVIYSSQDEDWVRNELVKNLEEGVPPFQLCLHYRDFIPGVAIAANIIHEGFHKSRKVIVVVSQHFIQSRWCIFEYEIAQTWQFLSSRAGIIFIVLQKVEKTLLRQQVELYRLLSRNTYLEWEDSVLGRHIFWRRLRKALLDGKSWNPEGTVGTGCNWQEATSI
Target sequence (Q99836 whole entry, looked up): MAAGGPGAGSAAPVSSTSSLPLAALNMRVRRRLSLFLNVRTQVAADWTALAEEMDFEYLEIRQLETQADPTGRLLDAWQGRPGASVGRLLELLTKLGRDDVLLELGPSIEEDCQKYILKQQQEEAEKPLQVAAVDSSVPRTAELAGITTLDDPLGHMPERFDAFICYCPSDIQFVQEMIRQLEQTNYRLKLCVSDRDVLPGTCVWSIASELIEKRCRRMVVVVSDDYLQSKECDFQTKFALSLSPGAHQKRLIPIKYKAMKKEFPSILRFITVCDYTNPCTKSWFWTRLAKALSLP
Starred values were filed as active, the others as inactive; i = inactive; / = not tested or not shown; ! = repeats disagree. Rows were chosen to be rich in hits. Some 1.5% of all compounds tested hit in one or more screens of this group.

SMILES | ABHD5 PLIN5 PPI | Beta2AR agonist | NTR1 agonist | NOD2 RIPK2 PPI | TLR9-MyD88 inh | TLR4 MyD88 comp
COc1ccc(OC)c(S(=O)(=O)N(C)CC(=O)N2CCCCC2)c1 | -10 | 1 | 0 | -2 | 8 | /
COc1ccc(-c2ccc(C(=O)Nc3ccc4c(c3)OCO4)c3occc23)c(C)c1 | -7 | / | / | -7 | / | /
CC(C)(C)c1cnnn1-c1ccc(C(=O)CCl)cc1 | 3 | 45* | -3 | 3 | -2 | 0
C#CCOCCOCCOCCNc1nc(N2CCN(C(=O)CCCCCCCCCCNC(=O)Cn3cc(CCCCCN)nn3)CC2)nc(N2CCN(C(=O)CCCCCCCCCCNC(=O)[C@@H]([C@H](C)O)n3cc(C)nn3)CC2)n1 | 34* | 55* | 1 | 1 | 15 | /
CN(c1ccccc1)c1ncnc2c1ncn2C | -8 | -3 | / | -3 | 0 | /
COc1ccc2sc(-c3ccc(SC)cc3)c(-c3ccc(O)cc3)c2c1 | -10 | 53* | 25 | 5 | -2 | /
Fc1ccc2[nH]c3c(N4CCN(c5ccccc5)CC4)ncnc3c2c1 | -2 | 17 | 41* | 5 | 4 | -2
Cc1ccccc1OCCNc1cc(N2CCN(CCO)CC2)ccc1[N+](=O)[O-] | 22* | 5 | 1 | -2 | -1 | 5
COc1cc2c(C#N)c(N3CCCC3)nc(N)c2c(N)n1 | -8 | -8 | 6 | -9 | -9 | /
COC(=O)c1sc2ccccc2c1N | -1 | 3 | 13 | -4 | 6 | 5
CC(O)(c1ccccc1)c1nc(-c2ccc3c(c2)OCO3)cs1 (centres undefined) | -3 | / | / | -5 | / | /
Cc1ccc(-c2nn(-c3ccccc3)cc2C2CC(c3cccs3)=NN2C(=O)CCCC(=O)O)cc1 (centres undefined) | -7 | 69* | 4 | -1 | -5 | 3
O=S1(=O)C[C@H](N2CCN(CCO)CC2)[C@@H](COCc2ccccc2)N1 | 6 | / | / | -6 | / | /
Cc1ccc2nc(N(CCCN(C)C)C(=O)CCc3ccccc3)sc2c1 | 22* | 14 | / | 4 | 6 | 4
CC1(C(=O)NS(=O)(=O)c2ccccc2Cl)CCN1C(=O)C1CCCCC1 (centres undefined) | -2 | / | / | -7 | / | /
CC[C@@H](C)[C@@H]1CN([C@@H](C)CN2CCC[C@H]2CN2C(N)=NC[C@H]2CC(C)C)C(=N)N1CCc1ccc(Cl)c(Cl)c1 | 30* | 5 | -2 | -9 | 5 | /
COC(=O)C=C1CCC2C3CCC4=CC(=O)CCC4(C)C3C(=O)CC12C (centres undefined) | -2 | 94* | / | -1 | 3 | /
O=C(O)c1ccc(-c2ccc(/C=C3\NC(=O)N(Cc4ccc(Cl)cc4)C3=O)o2)cc1Cl | 28* | 16 | 2 | -14 | -7 | -6
CS(=O)c1nc(-c2ccc(Br)cc2)cc(-c2ccccc2)c1C#N (centres undefined) | 7 | 99* | 66* | 21 | 11 | 23
CCc1nc2ccc(C(=O)NCCc3ccc(OC)c(OC)c3)cc2nc1CC | -1 | 12 | 2 | 4 | -6 | /
C=CCOC(=O)C1=C(C)NC(SCC(=O)NC(=O)OCC)=C(C#N)C1c1cccnc1 (centres undefined) | 2 | 57*! | 1 | 5 | 4 | 9
CCc1nc2ccc(C(=O)Nc3ccc(OC)c(OC)c3)cn2c1N(C)CCC(C)C | 6 | / | / | 2 | / | /
CC(C)C[C@@H](CNCC(=O)[C@H](CC(C)C)NC(=O)c1[nH]cnc1C(=O)N[C@@H](C)CN)NC(=O)c1nc[nH]c1C(=O)N[C@@H](CC(=O)O)C(=O)O | -1 | 3 | / | -5 | -6 | /
CCNc1ccc(Br)cc(C(=O)/C=C/c2c(Cl)cccc2Cl)c1=O | 44* | -83 | 10 | 8 | 9 | -5
N#Cc1ccc(C#Cc2ccc3oc4ccccc4c(=O)c3c2)cc1 | -13 | -7 | 0 | -1 | 4 | /
SMILES | ABHD5 PLIN5 PPI | Beta2AR agonist | NTR1 agonist | NOD2 RIPK2 PPI | TLR9-MyD88 inh | TLR4 MyD88 comp
COc1ccc(/C=C2/CCCC(CN(C)C)C2=O)cc1 (centres undefined) | -2 | 2 | / | -10 | -7 | /
COc1cccc(C2C=C(c3cccs3)Nc3ncnn32)c1OC (centres undefined) | -4 | -7 | 0 | 48* | 45* | 3
CCCCNc1c(-c2ccc(-c3ccc(OC)cc3)c(OC)c2)nc2ccccn12 | -7 | 46* | 20 | 14 | -7 | /
CN1CCN(C2=Cc3cc(Cl)ccc3Sc3cc(F)ccc32)CC1 | 27* | / | 8 | -4 | -9 | -1
CCN(CC)C(=O)c1cccc(-c2csc(C(NC(C)=O)c3ccc(F)c(F)c3)n2)c1 (centres undefined) | 2 | / | / | 0 | / | /
CC1CCN(c2ccc3c(c2)S(=O)(=O)c2cccc(C(=O)NC[C@@H]4CCCO4)c2C3=O)CC1 | 5 | 1 | 1 | 14 | -1 | /
Cc1nn(C)c(C)c1/C=C(/C(=O)C(C)(C)C)n1cncn1 | 6 | -6 | 0 | 12 | 7 | /
Cc1noc(C)c1-c1ccc(C(=O)NCc2ccc(Cl)cc2)c2occc12 | 0 | / | / | 8 | / | /
N#C/C(=C/c1ccc(N2CCOCC2)o1)c1ccc(Br)cc1 | 63* | -332 | -2 | 25* | 6 | 16
COc1ccccc1Cc1c(-c2ccco2)nc2cc(C)c(Br)c(C)n12 | 58* | / | / | -12 | / | /
C#CCOCCOCCOCCNc1nc(N2CCN(C(=O)CCCCCCCCCCNC(=O)Cn3cc(C[C@@H](C)O)nn3)CC2)nc(N2CCN(C(=O)CCCCCCCCCCNC(=O)[C@@H]([C@H](C)CC)n3cc(CCCCCN)nn3)CC2)n1 | 55* | 95* | 20 | 10 | -7 | /
O=C(NCc1ccccc1Br)c1cccc2c1C(=O)c1ccc(N3CCC(Cc4ccccc4)CC3)cc1S2(=O)=O | -7 | -35 | 2 | 8 | 15 | /
O=C(COc1ccccc1)N=C1SC2CS(=O)(=O)CC2N1c1cccc(F)c1 (centres undefined) | -13 | 48* | -1 | -23 | -52 | /
COc1cccc(-c2ccc(NC(=O)C3CCCN(Cc4cc(C)[nH]n4)C3)cc2)c1 (centres undefined) | 9 | 3 | 1 | -6 | -1 | /
COC(=O)CN1C(=O)S/C(=C/c2ccc(N3CCCCC3)o2)C1=O | 27* | i | -5 | 12 | 6 | 13
COc1ccccc1Cn1c(=S)[nH]c2cc(C(=O)N3CC(C)CC(C)C3)ccc2c1=O (centres undefined) | 3 | / | / | -13 | -6 | /
NC(=O)c1cccc(-c2ccnc3c2CC(C(=O)Nc2cccc(C(F)(F)F)c2)O3)c1 (centres undefined) | -1 | / | / | -6 | / | /
Fc1ccc(Br)cc1C1C=C(c2cccnc2)Nc2ncnn21 (centres undefined) | 2 | -19 | / | 49* | 24* | -6
COC(=O)c1c(N)[nH]c(C(=O)c2ccccc2)c1-c1ccc(Br)cc1 | -16 | / | / | 5 | / | /
O=C(C[C@H]1C[C@H](C(=O)N2CCCCC2)[C@@]2(CCc3ccccc3)c3[nH]c4ccc(Cl)cc4c3CCN2C1=O)NCCc1ccccn1 | 0 | 5 | 15 | 1 | 2 | /
CC(=O)c1ccc(NC(=O)c2cccc(N3C(=O)c4ccccc4C3=O)c2)cc1 | 2 | 81* | -1 | 0 | 5 | /
CCOC(=O)c1c(-c2ccc(C)o2)csc1NC(=O)CSc1nncs1 | 47* | 9 | 7 | 22* | -11 | -4
COC(=O)c1cccc(N2C(=O)C[C@](Sc3ccc(C)cc3)(C(=O)OC)[C@H]2c2ccccc2)c1 | -2 | / | / | 6 | / | /
CCN(CC)S(=O)(=O)c1cccc(NC(=O)Nc2cccc(C(F)(F)F)c2)c1 | -12 | 17 | 41* | 0 | 0 | 4
